Source: the supplement of paper PMC8728848
About 410 targets per protein were measured; listed, in parts, are those with the strongest signals and a random draw of the rest.

What was measured:
Assay in all cases: glycan array binding signal (z-score within array); higher = stronger binding
Conditions in all cases: glycan notation: IUPAC condensed, linker removed
[1] = target: Fuc(a1-2)Gal(b1-3)GalNAc(a1-3)[Fuc(a1-2)]Gal(b1-4)Glc
Procedure, shortened: (§1)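 Glycan array binding is given as a within-array Z-score, which can be read as non-binding when negative. The arrays, 3228 of them, came from the Consortium for Functional Glycomics database and were retained only where the protein sequence was available. Z-scores were averaged across arrays of the same protein sequence at different concentrations or buffers and across linkers.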

[2] = target: Fuc(a1-2)Gal(b1-3)GlcNAc
Procedure, shortened: as §1

[3] = target: Fuc(a1-2)Gal(b1-3)GlcNAc(b1-3)[Neu5Ac(a2-6)Gal(b1-4)GlcNAc(b1-6)]Gal(b1-4)Glc
Procedure, shortened: as §1

[4] = target: Fuc(a1-2)Gal(b1-3)[Fuc(a1-4)]GlcNAc(b1-3)[Fuc(a1-3)[Gal(b1-4)]GlcNAc(b1-6)]Gal(b1-4)Glc
Procedure, shortened: as §1

[5] = target: Fuc(a1-2)Gal(b1-4)GlcNAc(b1-2)Man
Procedure, shortened: as §1

[6] = target: Fuc(a1-2)Gal(b1-4)GlcNAc(b1-2)[Fuc(a1-2)Gal(b1-4)GlcNAc(b1-4)]Man(a1-3)[Fuc(a1-2)Gal(b1-4)GlcNAc(b1-2)Man(a1-6)]Man(b1-4)GlcNAc(b1-4)GlcNAc
Procedure, shortened: as §1

[7] = target: Fuc(a1-2)Gal(b1-4)GlcNAc(b1-3)[Fuc(a1-3)[Gal(b1-4)]GlcNAc(b1-6)]Gal(b1-4)Glc
Procedure, shortened: as §1

[8] = target: Fuc(a1-2)[GalNAc(a1-3)]Gal(b1-4)GlcNAc(b1-6)GalNAc
Procedure, shortened: as §1

[9] = target: Fuc(a1-3)[Gal(b1-4)]GlcNAc(b1-2)Man(a1-3)[Fuc(a1-3)[Gal(b1-4)]GlcNAc(b1-2)Man(a1-6)]Man(b1-4)GlcNAc(b1-4)[Fuc(a1-6)]GlcNAc
Procedure, shortened: as §1

[10] = target: Fuc(a1-3)[Gal(b1-4)]GlcNAc(b1-6)[Gal(b1-3)GlcNAc(b1-3)]Gal(b1-4)Glc
Procedure, shortened: as §1

[11] = target: Fuc(a1-3)[GalNAc(b1-4)]GlcNAc
Procedure, shortened: as §1

[12] = target: Fuc(a1-4)GlcNAc
Procedure, shortened: as §1

[13] = target: Gal(a1-3)Gal(b1-4)GlcNAc(b1-6)GalNAc
Procedure, shortened: as §1

[14] = target: Gal(a1-3)GalNAc
Procedure, shortened: as §1

[15] = target: Gal(b1-3)GalNAc(b1-4)Gal(b1-4)Glc
Procedure, shortened: as §1

[16] = target: Gal(b1-3)GlcNAc(b1-3)Gal(b1-4)GlcNAc(b1-6)[Gal(b1-3)GlcNAc(b1-3)]Gal(b1-4)Glc
Procedure, shortened: as §1

[17] = target: Gal(b1-3)GlcNAc(b1-3)Gal(b1-4)[Fuc(a1-3)]GlcNAc(b1-6)[Gal(b1-3)GlcNAc(b1-3)]Gal(b1-4)Glc
Procedure, shortened: as §1

[18] = target: Gal(b1-3)[GlcNAc(b1-6)]GalNAc
Procedure, shortened: as §1

[19] = target: Gal(b1-4)GlcNAc(b1-2)[Gal(b1-4)GlcNAc(b1-6)]Man(a1-6)[GlcNAc(b1-4)][Gal(b1-4)GlcNAc(b1-2)Man(a1-3)]Man(b1-4)GlcNAc(b1-4)GlcNAc
Procedure, shortened: as §1

[20] = target: Gal(b1-4)GlcNAc(b1-3)Gal(b1-4)Glc
Procedure, shortened: as §1

[21] = target: Gal(b1-4)GlcNAc(b1-3)Gal(b1-4)GlcNAc(b1-3)Gal(b1-4)GlcNAc(b1-3)Gal(b1-4)GlcNAc(b1-3)Gal(b1-4)GlcNAc(b1-2)Man(a1-3)[Gal(b1-4)GlcNAc(b1-3)Gal(b1-4)GlcNAc(b1-3)Gal(b1-4)GlcNAc(b1-3)Gal(b1-4)GlcNAc(b1-3)Gal(b1-4)GlcNAc(b1-2)Man(a1-6)]Man(b1-4)GlcNAc(b1-4)GlcNAc
Procedure, shortened: as §1

[22] = target: Gal(b1-4)GlcNAc(b1-3)Gal(b1-4)[Fuc(a1-3)]GlcNAc(b1-3)Gal(b1-4)[Fuc(a1-3)]GlcNAc
Procedure, shortened: as §1

[23] = target: Gal(b1-4)GlcNAc(b1-6)Gal(b1-4)GlcNAc
Procedure, shortened: as §1

[24] = target: Gal3S(b1-4)Glc
Procedure, shortened: as §1

[25] = target: Gal3S(b1-4)[Fuc(a1-3)]GlcNAc
Procedure, shortened: as §1

[26] = target: Gal6S(b1-4)GlcNAc6S
Procedure, shortened: as §1

[27] = target: Glc(a1-6)Glc(a1-6)Glc(a1-6)Glc
Procedure, shortened: as §1

[28] = target: GlcNAc(b1-3)Gal(b1-4)GlcNAc(b1-2)Man(a1-3)[GlcNAc(b1-3)Gal(b1-4)GlcNAc(b1-2)Man(a1-6)]Man(b1-4)GlcNAc(b1-4)GlcNAc
Procedure, shortened: as §1

[29] = target: GlcNAc(b1-3)Gal(b1-4)GlcNAc(b1-3)Gal(b1-4)GlcNAc
Procedure, shortened: as §1

[30] = target: GlcNAc(b1-3)Gal(b1-4)GlcNAc(b1-3)Gal(b1-4)GlcNAc(b1-2)[GlcNAc(b1-3)Gal(b1-4)GlcNAc(b1-3)Gal(b1-4)GlcNAc(b1-6)]Man(a1-6)[GlcNAc(b1-3)Gal(b1-4)GlcNAc(b1-3)Gal(b1-4)GlcNAc(b1-2)Man(a1-3)]Man(b1-4)GlcNAc(b1-4)[Fuc(a1-6)]GlcNAc
Procedure, shortened: as §1

[31] = target: GlcNAc(b1-3)Gal(b1-4)GlcNAc(b1-3)Gal(b1-4)GlcNAc(b1-3)Gal(b1-4)GlcNAc(b1-2)Man(a1-3)[GlcNAc(b1-3)Gal(b1-4)GlcNAc(b1-3)Gal(b1-4)GlcNAc(b1-3)Gal(b1-4)GlcNAc(b1-2)Man(a1-6)]Man(b1-4)GlcNAc(b1-4)[Fuc(a1-6)]GlcNAc
Procedure, shortened: as §1

[32] = target: GlcNAc(b1-3)Gal(b1-4)GlcNAc(b1-3)Gal(b1-4)GlcNAc(b1-3)Gal(b1-4)GlcNAc(b1-2)[GlcNAc(b1-3)Gal(b1-4)GlcNAc(b1-3)Gal(b1-4)GlcNAc(b1-3)Gal(b1-4)GlcNAc(b1-6)]Man(a1-6)[GlcNAc(b1-3)Gal(b1-4)GlcNAc(b1-3)Gal(b1-4)GlcNAc(b1-3)Gal(b1-4)GlcNAc(b1-2)Man(a1-3)]Man(b1-4)GlcNAc(b1-4)[Fuc(a1-6)]GlcNAc
Procedure, shortened: as §1

[33] = target: GlcNAc(b1-4)GlcNAc
Procedure, shortened: as §1

[34] = target: GlcNAc(b1-4)[GlcNAc(b1-6)]GalNAc
Procedure, shortened: as §1

[35] = target: GlcNAc(b1-6)Gal(b1-4)GlcNAc
Procedure, shortened: as §1

[36] = target: Man(a1-2)Man(a1-2)Man(a1-6)[Man(a1-3)]Man
Procedure, shortened: as §1

[37] = target: Man(a1-3)[Man(a1-6)]Man(b1-4)GlcNAc(b1-4)GlcNAc
Procedure, shortened: as §1

[38] = target: Man(b1-4)GlcNAc
Procedure, shortened: as §1

[39] = target: Neu5Ac(a2-3)Gal
Procedure, shortened: as §1

[40] = target: Neu5Ac(a2-3)Gal(b1-3)GalNAc6S
Procedure, shortened: as §1

[41] = target: Neu5Ac(a2-3)Gal(b1-3)GlcNAc(b1-3)Gal(b1-4)GlcNAc
Procedure, shortened: as §1

[42] = target: Neu5Ac(a2-3)Gal(b1-4)GlcNAc(b1-2)Man(a1-3)[Neu5Ac(a2-6)Gal(b1-4)GlcNAc(b1-2)Man(a1-6)]Man(b1-4)GlcNAc(b1-4)GlcNAc
Procedure, shortened: as §1

[43] = target: Neu5Ac(a2-3)Gal(b1-4)GlcNAc(b1-3)Gal(b1-4)GlcNAc(b1-2)Man(a1-3)[Neu5Ac(a2-3)Gal(b1-4)GlcNAc(b1-3)Gal(b1-4)GlcNAc(b1-2)Man(a1-6)]Man(b1-4)GlcNAc(b1-4)GlcNAc
Procedure, shortened: as §1

[44] = target: Neu5Ac(a2-3)Gal(b1-4)[Fuc(a1-3)]GlcNAc(b1-2)Man
Procedure, shortened: as §1

[45] = target: Neu5Ac(a2-8)Neu5Ac
Procedure, shortened: as §1

[46] = target: Neu5Ac(a2-8)Neu5Ac(a2-8)Neu5Ac
Procedure, shortened: as §1

[47] = target: Neu5Gc(a2-3)Gal(b1-4)GlcNAc
Procedure, shortened: as §1

B1: Epf (Streptococcus pyogenes) (protein)
chain: GDHGPEFNGVMVVKAAEAEELPDDLMNFKGTWEVSADGSSGRFFSKGATDSYVFHLIPAKDVKKPGWREHNEVKDSYIKIDKQSIAARYKTSTTAPYSVAFKVNTKSLIKDHDYKITFEQGQIASGITVDYRIGSAFNKTTDDSFKISDESKYASNVKIEGEEQGFKQREQGDKTISFRTLKEGPMSLVLLSKVEKKPQGDLDVEFKNLKIIDVTNPSQLDKGVAYVGNKNVQLTLKSDDGRTNFEGDEISLFNSRGELLQTVTVTKDQQNPISITLSEDQAKSLKNKEKLKVSIKQKQSKKTSKDFFFEVGIDPKVEAKQKEKLLELDKVKKQIEDSINGDAWLPEKPVDLQGDHGLSAWSHPQFEK
glycan array binding signal (z-score) [1]: -0.202
glycan array binding signal (z-score) [2]: -0.175
glycan array binding signal (z-score) [3]: 0.514
glycan array binding signal (z-score) [4]: 3.33
glycan array binding signal (z-score) [5]: 0.654
glycan array binding signal (z-score) [6]: -0.184
glycan array binding signal (z-score) [7]: 2.21
glycan array binding signal (z-score) [8]: -0.052
glycan array binding signal (z-score) [9]: -0.996
glycan array binding signal (z-score) [10]: -2.21
glycan array binding signal (z-score) [11]: 2.73
glycan array binding signal (z-score) [12]: -0.354
glycan array binding signal (z-score) [13]: -1.75
glycan array binding signal (z-score) [14]: 0.627
glycan array binding signal (z-score) [15]: -0.182
glycan array binding signal (z-score) [16]: 2.25
glycan array binding signal (z-score) [17]: 3.16
glycan array binding signal (z-score) [18]: 0.807
glycan array binding signal (z-score) [19]: 3.4
glycan array binding signal (z-score) [20]: -1.14
glycan array binding signal (z-score) [21]: 2.53
glycan array binding signal (z-score) [22]: -1.31
glycan array binding signal (z-score) [23]: -0.547
glycan array binding signal (z-score) [24]: 1.73
glycan array binding signal (z-score) [25]: 1
glycan array binding signal (z-score) [26]: 2.34
glycan array binding signal (z-score) [27]: 0
glycan array binding signal (z-score) [28]: -0.562
glycan array binding signal (z-score) [29]: 0.659
glycan array binding signal (z-score) [30]: 0.082
glycan array binding signal (z-score) [31]: 2.18
glycan array binding signal (z-score) [32]: 2.85
glycan array binding signal (z-score) [33]: -1.32
glycan array binding signal (z-score) [34]: 3.11
glycan array binding signal (z-score) [35]: -0.433
glycan array binding signal (z-score) [36]: 1.01
glycan array binding signal (z-score) [37]: 0.659
glycan array binding signal (z-score) [38]: -0.471
glycan array binding signal (z-score) [39]: -0.169
glycan array binding signal (z-score) [40]: 1.65
glycan array binding signal (z-score) [41]: -1.25
glycan array binding signal (z-score) [42]: -0.643
glycan array binding signal (z-score) [43]: 1.33
glycan array binding signal (z-score) [44]: -1.48
glycan array binding signal (z-score) [45]: 0.246
glycan array binding signal (z-score) [46]: -0.377
glycan array binding signal (z-score) [47]: 0.422
